Out of some 5,500 compounds screened, about 2,000 (36%) were called active. About 18% were inconclusive and are not listed. Cut-off read from the data, not from the text of the source: active = normalized growth mostly below about 0.91 (no sharp cut-off); inconclusive = no clear call, values can overlap the other calls; inactive = mostly above about 0.92. The list shows a part of the results.
Experiment: chemical genetic growth profiling, strain panel (AID 1159580);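 note: tested at 20 µM; growth read once vehicle control cultures reached saturation at 30 °C; 1 = growth at the plate median or of vehicle wells; lower values mean less growth of the strain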
Conditions: growth OD
[1] = S. cerevisiae deletion strains, locus YAL013W, strain DEP1, active compounds read low
[2] = S. cerevisiae deletion strains, locus YBR229C, strain ROT2, active compounds read low
[3] = S. cerevisiae deletion strains, locus YDL101C, strain DUN1, active compounds read low
[4] = S. cerevisiae deletion strains, locus YDR150W, strain NUM1, active compounds read low
[5] = S. cerevisiae deletion strains, locus YEL061C, strain CIN8, active compounds read low
[6] = S. cerevisiae deletion strains, locus YGR078C, strain PAC10, active compounds read low
[7] = S. cerevisiae deletion strains, locus YHR030C, strain SLT2, active compounds read low
[8] = S. cerevisiae deletion strains, locus YJR043C, strain POL32, active compounds read low
[9] = S. cerevisiae deletion strains, locus YJR075W, strain HOC1, active compounds read low
[10] = S. cerevisiae deletion strains, locus YLR039C, strain RIC1, active compounds read low
[11] = S. cerevisiae deletion strains, locus YLR262C, strain YPT6, active compounds read low
[12] = S. cerevisiae deletion strains, locus YMR263W, strain SAP30, active compounds read low
[13] = S. cerevisiae deletion strains, locus YMR307W, strain GAS1, active compounds read low
[14] = S. cerevisiae deletion strains, locus YNL128W, strain TEP1, active compounds read low
[15] = S. cerevisiae deletion strains, locus YNL153C, strain GIM3, active compounds read low
[16] = S. cerevisiae deletion strains, locus YNL322C, strain KRE1, active compounds read low
[17] = S. cerevisiae deletion strains, locus YOL006C, strain TOP1, active compounds read low
[18] = S. cerevisiae deletion strains, locus YPL055C, strain LGE1, active compounds read low
[19] = S. cerevisiae deletion strains, locus YPL241C, strain CIN2, active compounds read low
[20] = S. cerevisiae deletion strains, locus YAL040C, strain CLN3, active compounds read low
[21] = S. cerevisiae deletion strains, locus YDR363W, strain ESC2, active compounds read low
[22] = S. cerevisiae deletion strains, locus YER002W, strain NOP16, active compounds read low
[23] = S. cerevisiae deletion strains, locus YNL175C, strain NOP13, active compounds read low
[24] = S. cerevisiae deletion strains, locus YNL197C, strain WHI3, active compounds read low
[25] = S. cerevisiae deletion strains, locus YNL224C, strain SQS1, active compounds read low
[26] = S. cerevisiae deletion strains, locus YOR083W, strain WHI5 (second series), active compounds read low
[27] = S. cerevisiae deletion strains, locus YCL061C, strain MRC1 (second series), active compounds read low

Measured: normalized growth

Cc1cccc(Nc2ccncc2S(=O)(=O)NC(=O)NC(C)C)c1
inactive: [1] 1.01 | S. cerevisiae deletion strains, locus YBR021W, strain FUR4, active compounds read low 1.02 | [2] 1.01 | S. cerevisiae deletion strains, locus YCL029C, strain bik1, active compounds read low 1.02 | S. cerevisiae deletion strains, locus YDL035C, strain GPR1, active compounds read low 1.02 | S. cerevisiae deletion strains, locus YDL074C, strain BRE1, active compounds read low 1.01 | [3] 1.02 | S. cerevisiae deletion strains, locus YDL134C, strain PPH21, active compounds read low 1 | S. cerevisiae deletion strains, locus YDL185W, strain tfp1, active compounds read low 1.02 | S. cerevisiae deletion strains, locus YDL192W, strain arf1, active compounds read low 1.03 | S. cerevisiae deletion strains, locus YDR101C, strain arx1, active compounds read low 1.02 | [4] 1.02 | S. cerevisiae deletion strains, locus YDR162C, strain NBP2, active compounds read low 1.01 | S. cerevisiae deletion strains, locus YDR318W, strain mcm21, active compounds read low 1.03 | S. cerevisiae deletion strains, locus YDR388W, active compounds read low 1.02 | S. cerevisiae deletion strains, locus YDR502C, strain sam2, active compounds read low 1.02 | [5] 1.01 | S. cerevisiae deletion strains, locus YER110C, active compounds read low 1.03 | S. cerevisiae deletion strains, locus YER155C, strain BEM2, active compounds read low 0.999 | S. cerevisiae deletion strains, locus YER167W, strain BCK2, active compounds read low 1.01 | S. cerevisiae deletion strains, locus YGL078C, strain dbp3, active compounds read low 1.02 | S. cerevisiae deletion strains, locus YGL086W, strain mad1, active compounds read low 1.02 | S. cerevisiae deletion strains, locus YGL248W, strain PDE1, active compounds read low 1.01 | [6] 1.05 | S. cerevisiae deletion strains, locus YGR135W, strain pre9, active compounds read low 1.01 | S. cerevisiae deletion strains, locus YGR229C, strain SMI1, active compounds read low 1.04 | S. cerevisiae deletion strains, locus YGR252W, strain gcn5, active compounds read low 1.08 | [7] 1.01 | S. cerevisiae deletion strains, locus YHR079C, strain IRE1 (second series), active compounds read low 1.01 | S. cerevisiae deletion strains, locus YHR094C, strain hxt1, active compounds read low 1.02 | S. cerevisiae deletion strains, locus YHR129C, strain ARP1, active compounds read low 1 | S. cerevisiae deletion strains, locus YHR200W, strain rpn10, active compounds read low 1.03 | S. cerevisiae deletion strains, locus YIL066C, strain RNR3, active compounds read low 1.04 | S. cerevisiae deletion strains, locus YIL125W, strain kgd1, active compounds read low 1.01 | S. cerevisiae deletion strains, locus YIR030C, strain dcg1, active compounds read low 1.02 | S. cerevisiae deletion strains, locus YJL095W, strain BCK1, active compounds read low 1.02 | S. cerevisiae deletion strains, locus YJL134W, strain LCB3, active compounds read low 1.01 | S. cerevisiae deletion strains, locus YJL168C, strain set2, active compounds read low 1.02 | S. cerevisiae deletion strains, locus YJL187C, strain SWE1 (second series), active compounds read low 1.02 | [8] 1.04 | [9] 1.01 | S. cerevisiae deletion strains, locus YKL009W, strain mrt4, active compounds read low 1.01 | S. cerevisiae deletion strains, locus YKL068W, active compounds read low 1.01 | S. cerevisiae deletion strains, locus YKL085W, strain MDH1 (second series), active compounds read low 0.986 | S. cerevisiae deletion strains, locus YKL085W, strain MDH1, active compounds read low 0.986 | S. cerevisiae deletion strains, locus YKL190W, strain CNB1, active compounds read low 1.03 | S. cerevisiae deletion strains, locus YKR001C, strain vps1, active compounds read low 1.03 | [10] 1.04 | S. cerevisiae deletion strains, locus YLR058C, strain SHM2, active compounds read low 1.01 | S. cerevisiae deletion strains, locus YLR102C, strain apc9, active compounds read low 1.02 | [11] 1.03 | S. cerevisiae deletion strains, locus YLR268W, strain sec22, active compounds read low 1.02 | S. cerevisiae deletion strains, locus YLR330W, strain CHS5, active compounds read low 1.01 | S. cerevisiae deletion strains, locus YLR342W, strain FKS1 (second series), active compounds read low 1.06 | S. cerevisiae deletion strains, locus YLR371W, strain rom2, active compounds read low 1.03 | S. cerevisiae deletion strains, locus YLR418C, strain cdc73, active compounds read low 1.01 | S. cerevisiae deletion strains, locus YML016C, strain PPZ1, active compounds read low 1.01 | S. cerevisiae deletion strains, locus YML032C, strain rad52, active compounds read low 1.03 | S. cerevisiae deletion strains, locus YML124C, strain tub3, active compounds read low 1.02 | S. cerevisiae deletion strains, locus YMR078C, strain ctf18, active compounds read low 1.03 | S. cerevisiae deletion strains, locus YMR223W, strain ubp8, active compounds read low 1.03 | [12] 1.02 | [13] 1.05 | S. cerevisiae deletion strains, locus YNL067W, strain RPL9B, active compounds read low 1.01 | [14] 1.02 | [15] 1 | S. cerevisiae deletion strains, locus YNL233W, strain BNI4, active compounds read low 1 | S. cerevisiae deletion strains, locus YNL250W, strain rad50, active compounds read low 1.02 | S. cerevisiae deletion strains, locus YNL271C, strain bni1, active compounds read low 1.02 | S. cerevisiae deletion strains, locus YNL298W, strain CLA4, active compounds read low 1.02 | S. cerevisiae deletion strains, locus YNL307C, strain MCK1, active compounds read low 1.03 | [16] 1.02 | S. cerevisiae deletion strains, locus YNR052C, strain pop2, active compounds read low 1.03 | [17] 1 | S. cerevisiae deletion strains, locus YOL012C, strain htz1 0.913 | S. cerevisiae deletion strains, locus YOL147C, strain pex11, active compounds read low 1.02 | S. cerevisiae deletion strains, locus YOR061W, strain CKA2, active compounds read low 1.01 | S. cerevisiae deletion strains, locus YOR069W, strain VPS5, active compounds read low 1 | S. cerevisiae deletion strains, locus YOR136W, strain idh2, active compounds read low 1.03 | S. cerevisiae deletion strains, locus YOR144C, strain elg1, active compounds read low 1.03 | S. cerevisiae deletion strains, locus YOR184W, strain ser1, active compounds read low 1.03 | S. cerevisiae deletion strains, locus YOR316C, strain cot1, active compounds read low 1.02 | [18] 1.04 | [19] 1.03 | S. cerevisiae deletion strains, locus YPR119W, strain clb2, active compounds read low 1.02 | S. cerevisiae deletion strains, locus YPR141C, strain kar3, active compounds read low 1.02 | S. cerevisiae deletion strains, locus YPR163C, strain tif3, active compounds read low 1.03 | S. cerevisiae deletion strains, locus YPR167C, strain met16, active compounds read low 1.01 | S. cerevisiae deletion strains, strain wtn01, active compounds read low 1 | S. cerevisiae strains, strain wild type, active compounds read low 1.04

CC(=O)OCC1=C(C(=O)O)N2C(=O)C(NC(=O)Cc3cccs3)C2SC1 (centres undefined)
inactive: [1] 1.01 | [20] 0.993 | [21] 1 | [22] 1.03 | [9] 0.995 | [15] 1.03 | [23] 1.01 | [24] 1.05 | [25] 1.03 | [26] 1.05

CN1CCN(c2ccc3ccccc3n2)CC1
inactive: [20] 1.04 | [27] 0.996 | [4] 1 | [21] 0.982 | [22] 1 | [6] 1.01 | [9] 0.982 | [13] 1 | [23] 1.02 | [24] 1 | [25] 1.01 | [16] 0.982 | [26] 1.03 | [18] 0.925 | [19] 0.993

CN1CCN(c2nc3cc(C(F)(F)F)ccc3n3cccc23)CC1
active: [13] 0.867
inactive: [20] 1 | [27] 0.985 | [21] 0.908 | [22] 1.01 | [6] 1.01 | [9] 0.971 | [12] 1 | [14] 1.05 | [15] 0.88 | [24] 1.06 | [25] 1.03 | [16] 0.972 | [26] 0.919

OC1(c2ccc(Cl)cc2)CSc2nc3cc(C(F)(F)F)ccc3n21 (centres undefined)
inactive: [1] 1.03 | [2] 1 | [3] 0.995 | [4] 1.01 | [5] 1.02 | [6] 1 | [7] 1.02 | S. cerevisiae deletion strains, locus YHR087W, strain rtc3, active compounds read low 1.03 | [8] 1.01 | [9] 1 | [10] 1.09 | S. cerevisiae deletion strains, locus YLR058C, strain SHM2 (second series), active compounds read low 1.02 | S. cerevisiae deletion strains, locus YLR085C, strain ARP6, active compounds read low 1.11 | [11] 1.12 | S. cerevisiae deletion strains, locus YML094W, strain GIM5, active compounds read low 1.07 | S. cerevisiae deletion strains, locus YMR219W, strain ESC1, active compounds read low 1.01 | [12] 1.02 | [15] 0.991 | S. cerevisiae deletion strains, locus YNL298W, strain CLA4 (second series), active compounds read low 1.1 | [16] 1.02 | S. cerevisiae deletion strains, locus YNR030W, strain Alg12, active compounds read low 1.09 | [17] 1.08 | [18] 0.998 | [19] 1.04 | S. cerevisiae deletion strains, locus YPR135W, strain CTF4, active compounds read low 1.02

— PubChem BioAssay AID1159580 (chemical genetic matrix, 2015)
